SARS PLP yeast – qHTS of Yeast-based Assay for SARS-CoV PLP; AID 485353, 2010; 0.19% of 330,000 active; Potency, µM (doses to about 32.9 µM), without a hit: at the top dose activity, positive = growth rescue, usual class: activators; S. cerevisiae expressing SARS-CoV PLpro, growth rescue; calls by dose curve; also: 0% is about no effect; nearly all actives have a fitted effect of over 55% in size
Pf growth 48h – Primary qHTS for delayed death inhibitors of the malarial parasite plastid, 48 hour incubation. 5.9% of 310,000 active. P. falciparum luciferase growth in erythrocytes, 48 h. Potency, µM (series often up to 28.7 µM), inactives show top-dose activity change, negative = inhibition, usual class: inhibitors. AID 504832, 2011; also: % is scaled to controls: 0 for no effect and ±100 for the full control effect
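Luciferase-expressing P. falciparum in infected erythrocytes (2% hematocrit, 0.1% parasitemia final) in RPMI 1640/0.5% Albumax were exposed to compound for 48 hours at 37 C, 5% CO2; growth read as luminescence.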
Sm TGR inh – qHTS Assay for the Inhibitors of Schistosoma Mansoni Peroxiredoxins | Schistosoma mansoni thioredoxin glutathione reductase (TGR), Q962Y6 | purified TGR, DTNB reduction, TNB absorbance 405 nm | Potency, µM (top dose mostly 114 µM), for inactives: at the highest dose activity change, negative = inhibition, usual class: inhibitors | 3% of 360,000 active | AID 485364, 2010; also: % is scaled to controls: 0 for no effect and ±100 for the full control effect; nearly all actives have a fitted effect of over 60% in size
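TGR 20 nM + NADPH 100 uM (dispensed conc.), cpd preinc 15 min RT; start with NADPH (500 uM addition) then DTNB (15 mM addition). Kinetic TNB absorbance, 405 nm filter. Four-parameter Hill fit across titration.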
Pf growth 96h – Primary qHTS for delayed death inhibitors of the malarial parasite plastid, 96 hour incubation; P. falciparum luciferase reporter growth, 96 h; AID 504834, 2011; Potency, µM (top dose mostly 28.7 µM), for the others: at the top dose activity change, negative = inhibition, usual class: inhibitors; 6.9% of 320,000 active; also: % is scaled to controls: 0 for no effect and ±100 for the full control effect
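Cell-based qHTS: luciferase-tagged P. falciparum in erythrocytes (2% hematocrit, 0.05% parasitemia final) incubated with compounds for 96 hours, 37 C, 5% CO2; luciferase detection reagent then added and luminescence measured.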
The depositor's hits bear a star; ? = inconclusive; / = no result given; [ ] = dose if it differs, or a comment. A selection: hits, their analogues and other compounds. The true share with any hit is near 12%. Unless noted, calls follow the shape of the dose curve; as a rule, active = well fitted curve in the direction sought with a large enough effect; inconclusive = small, poorly fitted or top-dose-only effect, or another doubt; inactive = no such curve, though single readings can be large; an effect the other way counts as inactive or inconclusive. Potency is read from the fitted curve at half-maximal effect.

SMILES | SARS PLP yeast | Pf growth 48h | Sm TGR inh | Pf growth 96h
O=C/C=C/c1coc2ccc3ccccc3c2c1=O | -1% | 12% | 0% | 30%
C=CCn1c(COc2ccc(F)cc2)nnc1SCC(=O)NC1CC1 | -3% | 0% | -7% | 12%
CC1=Nc2cc(C(=O)NCC3CCCO3)ccc2Sc2ccc(C)cc21 (stereo unspecified) | 0% | ? | -1% | -5%
Cc1ccc(C(=O)NCCc2ccc(S(=O)(=O)N3CCCC3)cc2)cc1 | -1% | -30% | 0% | 20%
CN(CCC#N)C(=O)CSc1nnc(-c2ccco2)n1N | -2% | -4% | 0% | -11%
N#C/C(=C/c1cn(-c2ccccc2)nc1-c1cccc(OCc2ccccc2)c1)C(=O)NCCCn1ccnc1 | -21% | 4.7µM* | -5% | 2.1µM*
Cc1ccc(-n2cc(C(=O)c3cc(Cl)ccc3O)cc(C#N)c2=O)cc1 | -62% | 3.3µM* | -6% | ?
O=C(Nc1cc2ccc(O)cc2oc1=O)c1ccccc1 | / | / | 6% | /
O=S(=O)(c1ccc(NC(=S)N/N=C/c2c3ccccc3cc3ccccc23)cc1)N1CCOCC1 | 1% | 3.3µM* | / | ?
CC(C)(C)NC(=O)Cn1cc(C#N)c2cc(Br)ccc21 | 4% | 5.9µM* | 0% | /
CCc1cccc(C)c1NC(=O)C(NS(=O)(=O)c1ccc2c(c1)CCC(=O)N2)c1ccccc1 (stereo unspecified) | / | / | 4% | /
Cc1ccc(S(=O)(=O)Cn2nnnc2C(C(C)C)N2CCc3ccccc3C2)cc1 (stereo unspecified) | -3% | -20% | 28µM* | 21%
N#CCCN(C(=O)COC(=O)C1=NNC(=O)CC1)c1ccccc1 | 4% | ? | -4% | 17%
CCn1c(SCC(=O)N2CCC(C)CC2)nc2c(c1=O)SC(C)C2 (stereo unspecified) | -6% | ? | -32% | 6.6µM*
O=C1NC(=O)/C(=C/c2ccc(N3CCOCC3)o2)N1 | 0% | 1.5µM* | 11µM* | ?
CCc1sc(C(=O)N2CCc3cc(OC)c(OC)cc3C2CC(=O)O)cc1C (stereo unspecified) | 3% | ? | ? | ?
S=C(Nc1ccccc1Cl)N(Cc1ccccc1)Cc1ccccn1 | 0% | ? | 0% | 1µM*
CCc1ccc(C2=NN(CCC(=O)NCCc3ccccc3)C(=O)CC2)cc1 | / | / | -2% | /
CCOC(=O)c1cc(CC)sc1NC(=O)c1cc([N+](=O)[O-])ccc1N1CCOCC1 | 8% | ? | 7% | 27%
CC1=C(C(=O)Nc2ccccc2)C(c2ccccn2)n2nc(SCc3ccccc3)nc2N1 (stereo unspecified) | / | / | -2% | /
CC1=NN(c2nc3ccccc3[nH]2)C(=O)/C1=C/N(C)C | -21% | 126% | 5% | ?
CC1CCCCC12NC(=O)N(CC(=O)OCc1cccc(F)c1)C2=O (stereo unspecified) | -1% | 13µM* | -15% | ?
CC(C)(C)NC(=O)c1ccccc1-c1nc(-c2ccccc2Cl)no1 | -3% | 30% | 1% | 2.1µM*
COC(=O)C1=C(c2ccc(OCc3ccccc3)cc2)C[C@@H]2CC[C@H]1N2C(=O)NCc1cccc(C(F)(F)F)c1 | 5% | 4.1µM* | -3% | 1.9µM*
O=C(c1cc(-c2ccco2)nn1-c1cccc(Cl)c1)N1CCCCC1 | 29% | ? | 7.1µM* | ?
SMILES | SARS PLP yeast | Pf growth 48h | Sm TGR inh | Pf growth 96h
COc1ccccc1NC(=S)N(Cc1ccccc1)Cc1ccccn1 | 16% | 25% | -7% | ?
CCOc1ccc(-n2c(SC(C)C)nc3c(c2=O)SCC3)cc1 | 7% | 8.3µM* | 3% | 151%
CC(=O)Nc1ccc(SCC(=O)Nc2ccccc2N2CCOCC2)cc1 | -1% | / | / | /
Cc1ccc(S(=O)(=O)N(CC(=O)N2CCOCC2)c2ccc(C(C)C)cc2)cc1 | -3% | -18% | -9% | 10µM*
COc1ccc(NC(=O)C2CCN(S(=O)(=O)c3c(C)noc3/C=C/c3ccco3)CC2)cc1 | / | / | -13% | /
Cc1c(-c2ccc(Cl)cc2)[n+](=O)c2c(n1[O-])CCCC2 | -1% | 35% | 13% | -19%
O=C(CNC(=O)c1ccc(Cl)cc1)NNc1c(F)c(F)cc(F)c1F | -5% | / | / | /
CCOC(=O)N1CCN(C(=O)c2ccc(CS(=O)(=O)c3ccccc3OC)o2)CC1 | 1% | 1% | 0% | ?
O=C(COc1nsnc1N1CCOCC1)Nc1ccc(Cl)cc1 | -1% | 11% | / | -7%
Cc1ccc(C(=O)N/N=C/c2cn(Cc3ccccc3)c3ccccc23)cn1 | 0% | 4% | 7% | 42%
CCC(=O)OCCNc1cc(SCCC(=O)OC)c2nonc2c1[N+](=O)[O-] | -8% | ? | 6.3µM* | ?
O=C(N/N=C/c1cc(Br)cc(Br)c1O)c1ccncc1 | -5% | 9.3µM* | -1% | 16%
COc1nc(Nc2ccc(C(C)=O)cc2)nc(OC)n1 | -3% | 15µM* | 2% | -8%
COc1ccccc1N1CCN(C(=O)c2ccc3nc(-c4ccco4)c(-c4ccco4)nc3c2)CC1 | 15% | ? | 14µM* | /
CSc1cccc(NC(=O)CCS(=O)(=O)c2cccc3nonc23)c1 | -12% | 10% | 8% | 204%
O=C(CCn1cccc1)Nc1cccc(F)c1 | 10% | 13% | 35µM* | 12µM*
COC(=O)c1c(C)oc(C)c1S(=O)(=O)N1CCCC1 | 0% | 50% | 50µM* | 16%
CC(c1ccccc1)N1CCN(C(=O)CCl)CC1 (stereo unspecified) | 4% | -15% | 45µM* | ?
CC(=O)Nc1ccc(N(CC(O)Cn2c3ccccc3c3ccccc32)S(=O)(=O)c2ccc(C)cc2)cc1 (stereo unspecified) | 19% | 9.3µM* | 4% | -1%
Cc1cccc(N(CC(=O)NC2CCCC2)C(=O)CCC(=O)Nc2ccccn2)c1 | 1% | -13% | 5% | -28%
Cc1cc(C)n(/N=C/c2ccc(O)cc2)c(=O)c1C#N | 0% | 8% | 6% | 0%
CN1C2C=C3C(C#N)=C(N)C(C#N)(C#N)C(c4ccc(Br)cc4)C3C1CC2 (stereo unspecified) | 4% | 9.3µM* | -23% | 8.3µM*
O=C(N/N=C/c1ccc2c(c1)OCO2)c1ccc2c(c1)OCCO2 | 2% | 118% | -13% | 78%
CCOCCc1nnc(NC(=O)CS(=O)(=O)c2ccc(C)cc2)s1 | 6% | 0% | 7% | 0.23µM*
Cc1ccc2nc(-c3cccc(S(=O)(=O)N4CC(C)OC(C)C4)c3)cn2c1 (stereo unspecified) | 6% | ? | 4% | -12%

Compound activity: PubChem BioAssay, National Center for Advancing Translational Sciences (NCATS)
